Inconclusive results are not listed. A number with no mark means an inactive call. Calls come from the whole dose curve; as a rule, active = well fitted inhibition curve with a large enough effect; inconclusive = small, poorly fitted or top-dose-only effect; inactive = no such curve, though single readings can be large or run the other way.
assay: Primary qHTS for inhibitors of La Crosse Virus (LACV) - induced cell death in SH-SY5Y cells (AID 1508616); conditions: SH-SY5Y LACV cytopathicity rescue, ATP luminescence, 6 d; series mostly up to 4.29 µM; activity change: at the top concentration;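 note: top concentration of the series differs between compounds; 0% = infected DMSO wells and 100% = uninfected DMSO wells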
Source text: Assay Provider: Karin Peterson Ph.D.
National Institute of Allergy and Infection Diseases, National Institute of Health
La Crosse Virus (LACV) is a California serogroup mosquito-borne arbovirus, family Peribunyaviridae, which is an endemic pathogen in North America and can induce a rare, life-threatening neurological disease in children. LACV was first isolated in the early 1960s, from a summer "rural encephalitis" case in La Crosse, Wisconsin, USA. Since then, LACV encephalitis cases have been found in more than twenty states, with most cases in the Mississippi and Ohio River basins. The life cycle of LACV is maintained between the vector, the eastern tree-hole mosquito Aedes triseriatus, and vertebrate hosts including eastern gray squirrels (Sciurus carolinensis) and chipmunks (Tamiasstriatus grinseus). […] Most LACV infections in humans are asymptomatic or induce mild clinical symptoms of fever, headache, lethargy and vomiting. However, in some cases LACV can cause severe neuroinvasive disease, including encephalitis, meningitis, and meningoencephalitis, requiring hospitalization. To date, there is neither a licensed vaccine nor a Food and Drug Administration (FDA) approved antiviral therapy available to prevent or treat LACV encephalitis. The primary treatment for viral encephalitis is palliative care due to the lack of therapeutics. In the current study, we conducted a screen of 4,096 FDA approved and bioactive small molecules against LACV, by screening for rescue of LACV-induced cell death in SH-SY5Y cells.
LACV-induced cytopathicity assay
SEQUENCE No. (1,2, 3, etc.); […] (e.g., Cells, Incubation, Reagent, etc.); VALUE and DESCRIPTION.
1. Reagent; 2 uL; Cell solution.
3. Compounds; 23nL; Compound library
4. Reagent; 12 uL; LACV virus
6. Reagent; 24 uL; ATPLite (PerkinElmer)
7. Time; 5 min; Room temperature
8. Detection; Luminescence; View
NOTES (numbers refer to sequence above)
1. Seed 6000 SH-SY5Y cells (ATCC CRL-2266) in 2 microL/well media (DMEM/F12 10% FBS, 1x L-Glutamine, 1x Pyruvate, 1x NEAA, 1x Pen/Strep) in 384-well assay plates (tissue culture treated, white, solid bottom).
2. Incubate at 37 degrees C with 5% CO2 for 24 hr.
3. Dispense 23 nL/well compounds in DMSO via pin transfer.
4. Dispense 12 microL/well of LACV (LACV/human/1978) in media at 0.01 MOI.
5. Incubate at for 6 days at 37C 5% CO2
6. Dispense 24 microL/well of ATPLite 1step Luminescence assay system (PerkinElmer).
7. Incubate for 5 min at room temperature.
8. Read luminescence signal (Viewlux plate reader, PerkinElmer). Data was normalized with DMSO control wells containing LACV as 0%, and DMSO control wells without virus as 100%.

Structure (SMILES) | activity change
Cc1ncc([N+](=O)[O-])n1C | -6.95%
COc1ccc2nc(SCc3ncc(C)c(OC)c3C)[nH]c2c1 | 19.5%
CC1(C)O[C@@H]2C[C@H]3[C@@H]4CCC5=CC(=O)C=C[C@]5(C)[C@@]4(F)[C@@H](O)C[C@]3(C)[C@]2(C(=O)CO)O1 | 1.37%
O=C(CCCCCCCCC#CI)Oc1ccccc1 | -11.7%
CCN(CC)CCN | 7.21%
CCCC(CCC)(C(=O)OCC)C(=O)OCC | 53.8%
CC(=O)N(CC(=O)N(C)C)c1ccccc1 | -2.47%
C[C@H](N)C(=O)N[C@@H](C)C(=O)NC1[C@H]2CN(c3nc4c(cc3F)c(=O)c(C(=O)O)cn4-c3ccc(F)cc3F)C[C@@H]12 (stereo not given in full) | 9.67%
CCc1cc2cc(OC)c(OC)cc2c(Cc2ccccc2)n1 | -8.31%
Cc1c(N)cccc1C(F)(F)F | -10.2%
OC1(c2ccc(Cl)cc2)CCNCC1 | -12.1%
COc1ccc(/C(C)=C/C(=O)O)c(OC)c1 | 6.71%
CC(=O)N[C@@H](CCC(N)=O)C(=O)O | 36.2%
CCC(CN)=C(c1ccccc1)c1ccccc1 | 20.1%
CN1Cc2cc(C(=O)N3CCC(C4CCNCC4)CC3)ccc2NC(CC(=O)O)C1=O (stereo not given) | -12%
CCN1C(=O)c2ccccc2C1Nc1ccc(OCCN2CCCCC2)cc1 (stereo not given) | 5.35%
C[C@H]1NCc2cc(-c3ccc4c(=O)c(C(=O)O)cn(C5CC5)c4c3OC(F)F)ccc21 | 18.3% [at 1.78 µM]
CCc1cccc2c(CCO)c[nH]c12 | 35.7%
Cc1cc(O)c2c(O)c3c(O)cccc3cc2c1 | -5.13%
O=C(CCOCCOCCOCCOCCC(=O)Nc1c(I)cc(I)c(C(=O)O)c1I)Nc1c(I)cc(I)c(C(=O)O)c1I | 9.04%

Structure (SMILES) | activity change
Nc1ccc([N+](=O)[O-])c(C(F)(F)F)c1 | -9.38%
Nc1ccc2c(c1)CN1C(=O)c3ccccc3C1=N2 | -22.4% [at 1.78 µM]
NC(=O)NS(=O)(=O)c1ccc(Cl)cc1 | 14.9%
CN(C)CCN(Cc1ccsc1)c1ccccn1 | -5.74%
Oc1ccccc1 | 40.3%
CC(COc1ccccc1)NN (stereo not given) | -7.63%
C#Cc1ccc(-c2ccccc2F)cc1 | -3.53%
CO[C@@]1(NC(=O)CSC[C@@H](N)C(=O)O)C(=O)N2C(C(=O)O)=C(CSc3nnnn3C)CS[C@@H]21 | -6.92%
NCC[C@H](O)C(=O)N[C@@H]1C[C@H](N)[C@@H](O[C@H]2O[C@H](CN)[C@@H](O)[C@H](O)[C@@H]2O)[C@H](O)[C@@H]1O[C@H]1O[C@H](CO)[C@@H](O)[C@H](N)[C@@H]1O | 4.33% [at 0.0343 µM]
CCCCCCCC(=O)[O-].CCCCCCCC(=O)[O-].[Zn+2] | -2.86%
CC(NCCC(c1ccccc1)c1ccccc1)c1ccccc1 (stereo not given) | -12.6%
CCCCCC1Nc2cc(C(F)(F)F)c(S(N)(=O)=O)cc2S(=O)(=O)N1 (stereo not given) | -2.87%
Cn1cc(S(C)=O)c(=O)c2ccc(F)cc21 (stereo not given) | 0.854%
c1ccc(C(O[C@H]2CCCN(CCc3ccc4c(c3)OCO4)C2)c2ccccc2)cc1 | -29.8%
O=C(NN1CCCC1)NS(=O)(=O)c1ccc(Cl)cc1 | -8.17%
Oc1cccc2[nH]ccc12 | -12.7%
[O-][n+]1cccc(/C(Cl)=N/OC[C@@H](O)CN2CCCCC2)c1 | -9.96%
C/C(=N\O)[C@@H](C)NCC(C)(C)CN[C@H](C)/C(C)=N/O | 7.61%
CC1(C)S[C@@H]2[C@H](NC(=O)C(c3ccccc3)S(=O)(=O)O)C(=O)N2[C@H]1C(=O)O (stereo not given in full) | 2.85%
Cc1cc(CCCOc2c(C)cc(-c3noc(C(F)(F)F)n3)cc2C)on1 | -9.87%
